Screening data (PubChem)
ELG1 genotoxic = qHTS screen for small molecules that induce genotoxicity in human embryonic kidney (HEK293T) cells expressing luciferase-tagged ELG1; HEK293T ELG1-luciferase reporter, luminescence, 16 h; Potency, µM (top dose mostly 46 µM), hits mostly activators; 330,000 compounds, 1.3% hits; note: nearly all actives have a fitted effect of over 60% in size
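DMSO vehicle served as control against compound-treated ELG1-luciferase HEK293T cells; exposure lasted 16 hr at 37 °C and 5% CO2, followed by ONE-Glo luminescence detection after 30 min.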
Rab9 prom act = qHTS Assay for Rab9 Promoter Activators; Huh7 Rab9 promoter-luciferase reporter, luminescence, 24 h; Potency, µM (series often up to 9.22 µM), hits mostly activators; AID 485297, 2010; 320,000 compounds, 2.8% hits; note: nearly all actives have a fitted effect of over 60% in size
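Rab9 promoter-driven luciferase in stably transfected Huh7 cells; 1500 cells/well rested 2 h, exposed to compound in DMSO for 24 h at 37 °C, 5% CO2. Luminescence read 10 min after adding luciferase reagent at ambient temperature.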
NPC1 promoter act = qHTS Assay for NPC1 Promoter Activators. Huh7 NPC1 promoter luciferase reporter, 24 h. 320,000 compounds, 2.4% hits. Potency, µM (doses to about 9.22 µM), usual class: activators; note: nearly all actives have a fitted effect of over 60% in size
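Luminescence from an NPC1 promoter-driven luciferase reporter in stably transfected Huh7 cells was measured after 24 h compound treatment at 37 °C, followed by 10 min ambient incubation with luciferase detection reagent.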
FLuc modulator = qHTS profiling assay for firefly luciferase inhibitor/activator using purifed enzyme and Km concentrations of substrates (counterscreen for miR-21 project) | AID 588342, 2011 | Potency, µM (titrated, usually from 57.5 µM), most hits filed as inhibitors | 360,000 compounds, 6.9% hits | purified FLuc, Km substrates, luminescence inhibition; note: nearly all actives have a fitted effect of over 55% in size
Target sequence (P08659 whole entry, looked up): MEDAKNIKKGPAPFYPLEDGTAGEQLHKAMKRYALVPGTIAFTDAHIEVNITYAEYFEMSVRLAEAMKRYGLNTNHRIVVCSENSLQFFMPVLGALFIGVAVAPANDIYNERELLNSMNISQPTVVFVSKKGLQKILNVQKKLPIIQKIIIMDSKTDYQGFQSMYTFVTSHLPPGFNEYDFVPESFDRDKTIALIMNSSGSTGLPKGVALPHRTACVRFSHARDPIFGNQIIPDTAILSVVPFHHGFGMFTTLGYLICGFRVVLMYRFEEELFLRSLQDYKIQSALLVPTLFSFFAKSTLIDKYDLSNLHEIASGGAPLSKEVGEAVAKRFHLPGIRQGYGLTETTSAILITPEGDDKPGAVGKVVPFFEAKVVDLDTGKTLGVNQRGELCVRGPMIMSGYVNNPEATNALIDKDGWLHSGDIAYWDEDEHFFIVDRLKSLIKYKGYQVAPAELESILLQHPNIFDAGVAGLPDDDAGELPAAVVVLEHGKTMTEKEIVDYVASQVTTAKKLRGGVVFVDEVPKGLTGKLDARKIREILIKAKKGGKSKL
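Biochemical qHTS of compounds, final roughly 60 µM downward over six points, against 10 nM purified firefly luciferase using Km concentrations of substrates (10 uM D-luciferin, 10 uM ATP) in Tris acetate pH 7.5 buffer; luminescence output.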
p53 reactivation = qHTS assay for re-activators of p53 using a Luc reporter. H1299 p53-A138V BP100-luciferase reporter, luminescence, 24 h. Potency, µM (top dose mostly 92.2 µM), hits mostly activators. 320,000 compounds, 0.063% hits. AID 504706, 2011; note: nearly all actives have a fitted effect of over 45% in size
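H1299 (p53-null), stable ts p53-A138V + BP100-Luc; 1000 cells/well, Opti-MEM/10% FBS; cpd 4 pt, 1:5; 24 h, 37 deg C, 5% CO2; detection reagent 10 min RT; luminescence.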
SMN2 splice enh = qHTS Assay for Enhancers of SMN2 Splice Variant Expression; HEK293 SMN2-luciferase splicing reporter, luminescence, 30-36 h; Potency, µM (top dose mostly 46.1 µM), most hits filed as activators; 210,000 compounds, 2.8% hits; AID 1458, 2008; note: nearly all actives have a fitted effect of over 55% in size
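HEK293 cells carry an SMN2 […]–luciferase reporter in which exon 7 inclusion puts luciferase in frame. Cells were plated 10-12 h before compound addition, then incubated 30-36 h at 37C. ONE-Glo luminescence was read; sodium butyrate at 4.5 mM final served as control.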
A number is an active result; n = inactive; u = inconclusive; x = not tested or not shown; [ ] = remark or other dose. An excerpt weighted towards active compounds, which were near 7.3% of everything screened. Calls come from the whole dose curve; as a rule, active = well fitted curve in the direction sought with a large enough effect; inconclusive = small, poorly fitted or top-dose-only effect, or another doubt; inactive = no such curve, though single readings can be large; an effect the other way counts as inactive or inconclusive.

SMILES | ELG1 genotoxic | Rab9 prom act | NPC1 promoter act | FLuc modulator | p53 reactivation | SMN2 splice enh
CCCCN(CC)C(=O)CSc1nc2n[nH]c(C)c2c(=N)n1-c1cccc(Cl)c1 | x | x | x | n | x | x
Cc1cccc(OCCCn2c(CCNC(=O)C3CCCCC3)nc3ccccc32)c1 | x | x | x | u | x | n
CCO[P@]1(=O)OC[C@@H]2O[C@H](n3cnc4c(N)ncnc43)[C@H](O)[C@@H]2O1 | x | x | x | x | x | n[9.22 µM]
COC(=O)CCn1nnc(-c2ccc(C)cc2)n1 | u | n | n | 16.9µM | n | n
CN(C)c1ccc(NC(=O)Nc2ccc3snnc3c2)cc1 | n | u | u | 7.6µM | u | n
N#C/C(=C/c1ccc(N2CCCCC2)o1)C(=O)Nc1ccc(Cl)cc1 | 2.3µM | 2.2µM | 2µM | 0.6µM | u | 3.2µM
N/C(=N\OC(=O)CCn1cccc(C(F)(F)F)c1=O)c1ccc(Cl)cc1 | n | n | n | n | n | x
Cc1ccc(C)c(NC(=S)NNC(=O)c2csc3c2CCC(C)C3)c1 (stereo unspecified) | n | n | n | n | n | n
CCn1c(C)nc2cc(-c3nc4n(n3)Cc3ccccc3-4)ccc21 | n | n | n | 0.024µM | n | n
Cc1cc(N/N=C/c2ccc(O)cc2O)nc(-n2nc(C)cc2C)n1 | n | n | n | n | n | n
CCN(CC)S(=O)(=O)c1ccc2c(c1)N(CC(=O)Nc1ccc(OC)cc1)C(=O)CS2 | x | x | x | n | x | n
Cc1ccc(-c2cc(-c3ccccc3C)[nH]n2)c(O)c1 | u | 3.5µM | 4µM | 11µM | u | n
COc1cccc(SCc2noc(C(=O)NC(C)C)c2C(=O)NC(C)C)c1 | n | n | n | n | n | x
COc1cccc2cc(-c3nc4ccccc4o3)c(=O)oc12 | 20.6µM | n | n | 2.69µM | u | n
CC(C)N(N=Nc1ccc([N+](=O)[O-])cc1)C(C)C | n | n | n | n | n | n[1.84 µM]
CCOc1ccc(NC(=O)CN2C(=O)CSC(C)C2=O)cc1 (stereo unspecified) | n | n | n | 16.9µM | n | n
Cc1nn(-c2ccccc2)c2nc(C3CC3)cc(C(=O)Nc3cccc(F)c3)c12 | x | x | x | n | x | x
CCCCc1ccc(NC(=O)COCC)cc1 | 21µM | n | n | 19µM | u | n
O=C(NNC(=O)c1ccc2ccccc2c1O)c1cccs1 | n | n | n | 27µM | n | x
COCCn1c(C)cc(C(=O)COC(=O)c2cccc(O)c2)c1C | u | u | u | 0.107µM | n | x
CC(=O)c1cccc(NC(=O)C2CCN(S(=O)(=O)c3ccc4c(c3)oc(=O)n4C)CC2)c1 | x | x | x | n | x | n
CCCCC(=O)Nc1ccc(NC(=S)NC(=O)CCCCl)cc1OC | n | n | n | n | n | n
CCOc1nc2cnccc2n(CC(=O)Nc2c(C)cccc2CC)c1=O | n | n | n | n | n | x
COc1ccc(/C=N/NC(=O)c2cc(-c3ccccc3)nc3ccccc23)c(C(=O)O)c1OC | n | n | n | 7.6µM | n | x
Cc1ccc(NC(=O)/C=C/c2ccc(C)o2)c(C)c1 | x | x | x | u | x | n
SMILES | ELG1 genotoxic | Rab9 prom act | NPC1 promoter act | FLuc modulator | p53 reactivation | SMN2 splice enh
Cc1cc(OCCn2cc(C(=O)c3cccs3)c3ccccc32)ccc1Cl | x | x | x | n | x | n
C=C(C)[C@@H]1CC=C(CN2CCN(Cc3ccccc3)CC2)CC1 | n | n | n | n | u | x
Cc1ccc(C(=O)Nc2ccc(N3CCCCC3)cc2)cc1 | u | x | x | x | n | x
O=C(COc1ccccc1Cl)Nc1ccccc1C(=O)Nc1cccc(C(=O)O)c1 | u | u | u | 7.57µM | n | x
CCOC(=O)c1c(C)[nH]c(CCC(=O)NCc2cccc(OC)c2)c1C | x | x | x | n | x | x
CCOc1cc(-c2c(C#N)c(N)nc3c2CCc2ccccc2-3)ccc1O | n | n | n | n | n | 13µM
COc1ccc(/C=N/NC(=O)c2cccc(NC(=O)c3ccccc3Cl)c2)cc1 | n | n | n | 5.36µM | n | x
Cc1ccccc1N=Nc1ccc(O)c2ncccc12 | 12µM | n | n | n | u | n
Cc1nc2cccnc2n1-c1cccc(C(=O)NCCc2ccc(S(N)(=O)=O)cc2)c1 | x | x | x | n | x | x
C=CCn1cccc(C(=O)Nc2ccc(Cl)cc2)c1=O | u | u | u | 16.9µM | n | x
O=C(COC(=O)c1cccc(N2C(=O)C3CC=CCC3C2=O)c1)c1ccccc1 (stereo unspecified) | n | n | n | 2.39µM | u | x
COc1ccc(-c2cc(C(=O)Oc3ccc(C#N)cc3)no2)cc1 | x | x | x | n | x | x
Cc1ccc(C(=O)Nc2ccc(N3CCCC3)cc2)cc1 | u | 1.78µM | u | u | n | 11.2µM
CCCCn1c(=O)c2oc3ccccc3c2n(Cc2cccc(C)c2)c1=O | x | x | x | n | x | x
CN(N=Nc1ccc([N+](=O)[O-])cc1)c1ccccc1 | u | u | 4µM | 5.4µM | u | 20µM
O=C(NCCc1ccccc1)C(=O)N/N=C/c1ccc2c(c1)OCO2 | n | n | n | n | n | u
COc1ccc(-n2ncc(N(C)n3cccc3)c(Cl)c2=O)cc1 | u | 0.56µM | 1.3µM | 4.8µM | u | x
Cc1ccc(C(=O)O/N=C2\CCCc3ccccc32)cc1 | n | n | n | 0.17µM | n | n
CCC(=O)Nc1cc(C(=O)OCC(=O)c2ccc(Cl)cc2Cl)ccc1C | n | n | n | 2.1µM | n | n
Cc1ccc(-n2c(=O)c3c4c(sc3n(CC(=O)Nc3ccccc3C)c2=O)CCCCC4)cc1C | x | x | x | n | x | n
O=C(NCCCO)c1cc2c(cn1)[nH]c1ccccc12 | n | u | n | 17µM | n | x
COc1ccc(CNC(=O)c2cc3c(=O)n(Cc4cccs4)ccc3nc2C)cc1 | x | x | x | n | x | x
Cc1cc(N2CCOCC2)nc2ccc(NC(=S)N3CCCCC3C)cc12 (stereo unspecified) | n | n | n | u | n | n
CCCCCC(=O)N/N=C/c1ccc(N(C)C)cc1 | u | u | u | 12µM | u | u
COc1ccc(NC(=O)C2CCCN(c3nnc(C)c4c(C)n(-c5ccccc5)nc34)C2)cc1Cl (stereo unspecified) | x | x | x | n | x | x
CCc1ccccc1N1C(=O)C2C3C=CC(CC3)C2C1=O (stereo unspecified) | n | n | n | n | n | x
Cc1cc(NC(=O)/C=C/c2ccccc2Cl)no1 | n | 2.8µM | 2.8µM | u | u | u
COc1ccc(C(=O)NCC(=O)OCC(=O)NCCC2=CCCCC2)cc1 | n | n | n | n | n | n
CCOC(=O)c1cnc(SCCc2ccccc2)nc1N | u | 1.6µM | 3.2µM | 3µM | u | 13µM
Cc1cccc(C(=O)NN/C=C/C(=O)c2ccccc2)c1 | n | n | n | n | n | x
